94 molecules from PubChem BioAssay AID588689 (Southern Research Specialized Biocontainment Screening …, 2011) can be followed below.

The inhibition is the change of the read-out against control, counted positive when it falls.

Values joined by “and” are separate entries in the source; they are usually repeats but may differ in a detail not shown here. Equal values may be shown once. About 1,000 (0.29%) of roughly 340,000 compounds were called active. No stated cut-off is given here; in the data, inconclusive means inhibition above about 29% without an active follow-up result; inactive means below that. Only a sample is shown. Entries with a potency or affinity are not part of this list.

This test deals with Genome polyprotein (Dengue virus type 2 (strain 16681-PDK53)) (UniProt P29991). Description: Dengue-2 NS5 methyltransferase inhibitors, primary screen, biochemical, confirmation dose response (AID 588689). As to conditions: Dengue-2 NS5 methyltransferase capping enzyme assay, at 25 µM, stronger effect = higher value.
Setting [1] is: measured here: pilot screen replicate inhibition.

Genome polyprotein (Dengue virus type 2 (strain 16681-PDK53)), sequence (P29991 whole entry, looked up): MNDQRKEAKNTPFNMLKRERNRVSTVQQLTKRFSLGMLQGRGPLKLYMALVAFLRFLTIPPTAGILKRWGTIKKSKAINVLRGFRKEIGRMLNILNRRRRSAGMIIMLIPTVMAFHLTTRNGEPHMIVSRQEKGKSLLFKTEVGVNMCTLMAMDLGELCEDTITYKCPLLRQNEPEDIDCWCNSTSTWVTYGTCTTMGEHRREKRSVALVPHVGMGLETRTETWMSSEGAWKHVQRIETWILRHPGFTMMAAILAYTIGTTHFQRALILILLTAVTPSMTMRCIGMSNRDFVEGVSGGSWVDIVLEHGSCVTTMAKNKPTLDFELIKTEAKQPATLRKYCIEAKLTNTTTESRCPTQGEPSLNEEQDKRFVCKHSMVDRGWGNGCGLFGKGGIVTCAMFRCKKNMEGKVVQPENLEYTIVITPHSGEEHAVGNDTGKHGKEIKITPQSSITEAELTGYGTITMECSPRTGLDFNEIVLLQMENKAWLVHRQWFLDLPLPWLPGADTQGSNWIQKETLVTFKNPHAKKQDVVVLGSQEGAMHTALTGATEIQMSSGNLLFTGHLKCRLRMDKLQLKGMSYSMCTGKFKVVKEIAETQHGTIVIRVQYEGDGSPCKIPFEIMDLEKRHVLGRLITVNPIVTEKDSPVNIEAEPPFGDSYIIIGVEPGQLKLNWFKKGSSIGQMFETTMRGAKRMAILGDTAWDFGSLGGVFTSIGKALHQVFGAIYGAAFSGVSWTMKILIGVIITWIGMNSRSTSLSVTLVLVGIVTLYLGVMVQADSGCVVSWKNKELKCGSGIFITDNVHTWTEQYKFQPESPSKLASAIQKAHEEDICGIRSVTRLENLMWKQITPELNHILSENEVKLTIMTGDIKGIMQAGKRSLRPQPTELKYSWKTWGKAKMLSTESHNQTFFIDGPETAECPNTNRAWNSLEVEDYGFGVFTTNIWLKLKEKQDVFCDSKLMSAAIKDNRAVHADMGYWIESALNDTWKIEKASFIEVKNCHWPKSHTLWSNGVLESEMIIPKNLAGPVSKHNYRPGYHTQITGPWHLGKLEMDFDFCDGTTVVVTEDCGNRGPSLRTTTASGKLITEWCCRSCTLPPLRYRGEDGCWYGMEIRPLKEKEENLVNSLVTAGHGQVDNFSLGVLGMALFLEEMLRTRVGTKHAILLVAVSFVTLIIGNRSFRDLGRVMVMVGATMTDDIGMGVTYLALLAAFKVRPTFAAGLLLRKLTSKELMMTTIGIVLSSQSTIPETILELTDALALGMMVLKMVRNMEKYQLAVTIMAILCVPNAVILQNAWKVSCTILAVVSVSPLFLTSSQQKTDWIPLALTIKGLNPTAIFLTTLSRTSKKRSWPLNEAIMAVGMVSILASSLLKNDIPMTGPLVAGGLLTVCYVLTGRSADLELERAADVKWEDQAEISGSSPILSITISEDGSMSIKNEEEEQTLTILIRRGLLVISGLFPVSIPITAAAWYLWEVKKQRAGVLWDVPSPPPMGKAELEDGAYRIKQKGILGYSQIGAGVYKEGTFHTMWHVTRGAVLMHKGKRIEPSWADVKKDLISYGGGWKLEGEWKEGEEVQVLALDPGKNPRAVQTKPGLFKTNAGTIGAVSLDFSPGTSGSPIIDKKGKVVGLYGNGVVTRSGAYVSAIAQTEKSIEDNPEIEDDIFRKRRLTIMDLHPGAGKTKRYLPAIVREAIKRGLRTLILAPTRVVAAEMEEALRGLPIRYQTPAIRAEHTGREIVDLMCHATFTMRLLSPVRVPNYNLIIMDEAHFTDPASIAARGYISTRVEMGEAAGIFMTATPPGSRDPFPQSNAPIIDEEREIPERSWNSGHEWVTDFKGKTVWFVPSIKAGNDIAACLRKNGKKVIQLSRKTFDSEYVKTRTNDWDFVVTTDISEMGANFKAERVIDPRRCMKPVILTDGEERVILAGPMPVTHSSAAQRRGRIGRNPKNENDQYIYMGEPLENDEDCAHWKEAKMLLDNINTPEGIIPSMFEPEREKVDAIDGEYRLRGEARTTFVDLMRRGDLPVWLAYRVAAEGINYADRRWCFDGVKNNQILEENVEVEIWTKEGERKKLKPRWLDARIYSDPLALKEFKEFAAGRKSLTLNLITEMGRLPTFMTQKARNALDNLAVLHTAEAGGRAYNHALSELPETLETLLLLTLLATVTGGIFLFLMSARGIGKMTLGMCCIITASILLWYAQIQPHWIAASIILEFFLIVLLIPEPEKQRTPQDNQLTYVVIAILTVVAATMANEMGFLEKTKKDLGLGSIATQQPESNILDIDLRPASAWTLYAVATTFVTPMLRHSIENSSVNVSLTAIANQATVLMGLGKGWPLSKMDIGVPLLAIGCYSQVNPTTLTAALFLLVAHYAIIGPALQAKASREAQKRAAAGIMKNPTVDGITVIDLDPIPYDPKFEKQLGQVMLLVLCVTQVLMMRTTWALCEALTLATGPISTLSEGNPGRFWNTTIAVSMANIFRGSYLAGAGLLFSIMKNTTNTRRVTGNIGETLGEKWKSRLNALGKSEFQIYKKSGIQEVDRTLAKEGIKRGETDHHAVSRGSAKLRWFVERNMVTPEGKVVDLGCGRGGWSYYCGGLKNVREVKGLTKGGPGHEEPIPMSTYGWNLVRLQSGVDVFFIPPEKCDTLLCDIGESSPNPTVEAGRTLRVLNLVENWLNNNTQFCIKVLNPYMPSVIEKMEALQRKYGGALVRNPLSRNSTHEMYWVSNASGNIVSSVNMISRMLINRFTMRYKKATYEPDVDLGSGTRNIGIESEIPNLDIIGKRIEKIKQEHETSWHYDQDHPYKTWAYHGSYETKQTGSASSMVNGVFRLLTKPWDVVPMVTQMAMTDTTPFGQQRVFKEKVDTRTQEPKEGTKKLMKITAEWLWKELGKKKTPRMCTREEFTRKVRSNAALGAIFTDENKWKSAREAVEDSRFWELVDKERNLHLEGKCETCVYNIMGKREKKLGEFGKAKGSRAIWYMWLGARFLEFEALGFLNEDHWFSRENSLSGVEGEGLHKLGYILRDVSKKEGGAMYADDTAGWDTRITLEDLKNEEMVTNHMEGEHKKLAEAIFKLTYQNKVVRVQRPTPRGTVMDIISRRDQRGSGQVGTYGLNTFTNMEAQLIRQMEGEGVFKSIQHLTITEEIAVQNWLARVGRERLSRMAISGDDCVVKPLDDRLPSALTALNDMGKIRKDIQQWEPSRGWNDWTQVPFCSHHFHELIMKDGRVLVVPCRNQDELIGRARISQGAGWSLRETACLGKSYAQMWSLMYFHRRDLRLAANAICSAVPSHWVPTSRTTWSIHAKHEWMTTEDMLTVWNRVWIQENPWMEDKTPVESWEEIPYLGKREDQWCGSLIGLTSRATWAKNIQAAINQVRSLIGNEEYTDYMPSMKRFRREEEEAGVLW

On to `COc1ccc([C@H]2/C=C\CN(S(=O)(=O)c3ccc(C)cc3)[C@@H](C)C(=O)N2Cc2ccc(F)cc2)cc1`, for which the inhibition was -6.14% (inactive).
As for `CC1CCCCN1CCCNC(=O)CN1C(=O)CSc2ccc(S(=O)(=O)N3CCOCC3)cc21` (stereo unspecified), the inhibition is 0.89% (inactive).
For `Cc1ccnc(SCC(=O)N2CCC(C(N)=O)CC2)n1`, the inhibition was 5.18% (inactive).
In the case of `O=C1CSCC(=O)N1Cc1ccc(Cl)c(Cl)c1`, the inhibition was 1.96% (inactive).
Turning to `CCC(Oc1ccccc1)C(=O)NCCOC` (stereo unspecified), the inhibition is -3.68% (inactive).
Same read-out and setting: to `CCOC(=O)c1c(/N=C/c2cc(OC)cc([N+](=O)[O-])c2O)sc(C)c1C` belongs -0.36% (inactive).
Still for that read-out and setting: the value for `CCOC(=O)c1c(/N=C/c2cccc([N+](=O)[O-])c2O)sc2c1CCC2` was 25.2% (inactive); that for `O=C(CCC(=O)c1ccc(F)cc1)Nc1cc(Cl)cc(Cl)c1` was -2.06% (inactive).
With `CCCc1cc(C(=O)Cc2ccc(C(=O)OCC)o2)c(O)cc1O`, the inhibition is -23.9% (inactive).
Still for that read-out and setting: to `CCOC(=O)c1ccc(CC(=O)c2ccc(O)cc2O)o1` belongs -4.07% (inactive); to `Nc1ccc(C(=O)N/N=C/c2cn(Cc3ccccc3F)c3ccccc23)cc1`, -1.3% (inactive).
Still for that read-out and setting: the value for `O=C(O)c1ccc(N/N=C/c2cn(Cc3ccc(F)cc3)c3ccccc23)cc1` was 9.41% (inactive).
Consider `COc1ccc(OCC(O)CN2CCOCC2)cc1` (stereo unspecified), for which the inhibition was 7.33% (inactive).
With `Cc1ccc[n+](-c2[nH]c(=O)sc2/C=N/N=C(\[O-])c2cccnc2)c1`, the inhibition was 7.25% (inactive).
Same read-out and setting: to `Cc1ccc(NS(=O)(=O)c2ccc(NS(=O)(=O)c3cccs3)cc2)cc1` belongs -2.07% (inactive); to `Cc1ccc(NS(=O)(=O)c2cccs2)nc1`, -0.32% (inactive); to `O=C(C[n+]1ccn(CCCNP2(=O)C=C(c3ccccc3)OC(c3ccccc3)=C2)c1)c1cccs1`, 6.89% (inactive).
The same measure, in the same setting: the value for `Cc1cccc(COCC(Cc2ccccc2)N2CCN(C(=O)c3cccc(C)c3)CCC2=O)c1` (stereo unspecified) was -1.6% (inactive).
Regarding `COc1ccc(-c2noc(CCC(=O)N3CCN(c4ccccc4C)CC3)n2)cc1`, the inhibition is -3.97% (inactive). The inhibition under setting [1] is -0.01%.
Take `O=C(O)c1cc(O)c2c(c1)C(=O)c1cccc(O)c1C2=O`: the inhibition is 5.97% (inactive).
Turning to `COc1cccc2c1-c1c(O)cccc1C2=O`, the inhibition is 9.88% (inactive). Under setting [1], the inhibition was 6.38%.
With `Nc1ncn(C(=S)Nc2ccccc2)n1`, the inhibition was 5.4% (inactive).
Turning to `COc1cc(OC)cc(-c2nnc(Nc3nc4c(F)cccc4s3)o2)c1`, the inhibition is 0% (inactive).
On the same count and under the same terms, the value for `COc1cccc(-c2nnc(Nc3nc4c(F)cccc4s3)o2)c1` was 3.39% (inactive); that for `Cc1nc2cc(N3CCOCC3)c(NC(=O)C3CC3)cc2c(=O)n1Cc1ccccc1` was 0% (inactive); that for `O=S1(=O)N=C(SCCO)c2ccccc21` was 1.39% (inactive).
The same measure, in the same setting: the value for `O=C(CSC1=NS(=O)(=O)c2ccccc21)Nc1ccccc1` was 25.7% (inactive); that for `COc1cccc(CNS(=O)(=O)c2cc3c4c(c2)CCN4C(=O)CC3)c1` was -2.16% (inactive); that for `CNC(=S)Nc1cc(C)ccc1OC(F)F` was -3.09% (inactive).
On the same count and under the same terms, to `CCOC(=O)c1c(-c2cccc3ccccc23)csc1NC(=O)C1C2CCC(O2)C1C(=O)O` (stereo unspecified) belongs 2.56% (inactive).
On to `CCOC(=O)c1c(NC(=O)C2C3CCC(O3)C2C(=O)O)sc(C)c1-c1ccc(C)cc1` (stereo unspecified), for which the inhibition was 16.7% (inactive).
Same read-out and setting: to `COC(=O)c1c(-c2ccc(C(C)(C)C)cc2)csc1NC(=O)C1C2CCC(O2)C1C(=O)O` (stereo unspecified) belongs 10.8% (inactive); to `CCOC(=O)c1c(NC(=O)C2C3CCC(O3)C2C(=O)O)sc2c1CCCC2` (stereo unspecified), -0.74% (inactive).
Regarding `O=C(Nc1nc2n(n1)C(c1ccc(F)cc1)CC(c1ccccc1)N2)c1ccco1` (stereo unspecified), the inhibition was -3.83% (inactive).
For `Cc1ccc2c(ccc[n+]2CC(=O)c2ccccc2)c1`, the inhibition is -3.89% (inactive).
Still for that read-out and setting: the value for `O=C(C1CCN(S(=O)(=O)c2ccccc2)CC1)N1CCN(c2ccccc2F)CC1` was -3.69% (inactive).
On the same count and under the same terms, the value for `COc1cc(OC)c(N2CC(C(=O)NCCC3=CCCCC3)CC2=O)cc1Cl` (stereo unspecified) was -2.95% (inactive); that for `O=C(O)c1cc2ccccc2c(N=Nc2cccnc2)c1O` was 0.81% (inactive).
Same read-out and setting: the value for `O=C(O)c1cc(N=Nc2c(O)ccc3ccccc23)cc(C(=O)O)c1` was 20.4% (inactive); that for `CN(Cc1ccccc1)S(=O)(=O)c1ccc(Cl)c(C(=O)N2CCC(C(N)=O)CC2)c1` was 4.28% (inactive); that for `Cc1cccc(Cc2nnc(CCC(=O)N(C)CCc3ccccc3)o2)c1` was 10.8% (inactive).
Turning to `CN(C)C(=O)Cn1cc(S(=O)(=O)Cc2ccccc2)c2ccccc21`, the inhibition is -2.66% (inactive).
Still for that read-out and setting: to `O=C(NCc1ccco1)c1sc(=S)n2c1[nH]c(=O)c1ccccc12` belongs 0% (inactive); to `CCCCNC(=O)c1sc(=S)n2c1[nH]c(=O)c1ccccc12`, 10.2% (inactive).
Still for that read-out and setting: the value for `CC(=O)Nc1ccc2c(O)cc(S(=O)(=O)O)cc2c1` was -7.72% (inactive).
The same measure, in the same setting: the value for `Nc1ccc(Nc2ccccc2)c(S(=O)(=O)O)c1` was 54.5% (inactive).
Regarding `CN(C)c1ccc2cc(S(=O)(=O)O)cc(O)c2c1`, the inhibition was 81.6% (inactive).
On the same count and under the same terms, the value for `Nc1cc(S(=O)(=O)O)cc2ccc(S(=O)(=O)O)cc12` was 7.17% (inactive).
Still for that read-out and setting: the value for `O=S(=O)(O)c1cc(O)c2ccc(Nc3ccccc3)cc2c1` was 8.94% (inactive); that for `O=S(=O)(O)c1cccc(N=Nc2c(O)ccc3ccccc23)c1` was 1.57% (inactive).
Still for that read-out and setting: the value for `Nc1ccc(C(=O)Nc2ccc3c(O)cc(S(=O)(=O)O)cc3c2)cc1` was 4.28% (inactive); that for `Cc1ccc(S(=O)(=O)c2cc(Nc3ccccc3)ccc2O)cc1` was 8.82% (inactive); that for `CN(C)/C=C1\NC(=S)N(c2ccc(Cl)cc2)C1=O` was -20.4% (inactive).
`Cc1ccc(S(=O)(=O)N2CCN(Cc3csc(C)n3)CC2)cc1`: the inhibition was 2.27% (inactive).
`CC(C)CN(C(=O)COC(=O)CSc1ccc(Br)cc1)C1CCS(=O)(=O)C1` (stereo unspecified): the inhibition was -3.62% (inactive).
Same read-out and setting: to `COc1cc(C=O)ccc1OCCOCCOc1ccc(Cl)cc1Cl` belongs -6.82% (inactive).
The same measure, in the same setting: to `Nc1cccc2cc(S(=O)(=O)O)ccc12` belongs 13.9% (inactive); to `Nc1cccc2c(O)cccc12`, 6.13% (inactive).
Still for that read-out and setting: the value for `O=C1c2ccccc2-c2nccnc21` was 1.62% (inactive); that for `O=C1c2ccccc2-c2n[nH]c(=O)c3ccc(N4CCCCC4)c1c23` was -9.35% (inactive); that for `C=CCNC(=S)N/N=C/c1ccccc1OCCOc1ccccc1` was 2.29% (inactive).
For `CCN(CC)C(=O)CCSc1nnc(-c2ccncc2)o1`, the inhibition was -3.83% (inactive).
For the molecule `Cc1ccc(OCC(=O)N[C@@H](C)c2nnc3ccccn23)cc1C`, the inhibition is -6.18% (inactive).
Turning to `O=C(COC(=O)c1cccc(F)c1)Nc1cccc(S(=O)(=O)N2CCOCC2)c1`, the inhibition is -5.49% (inactive).
Still for that read-out and setting: to `COc1ccc(NC(=O)C2CCC(CNc3c(N4CCC(C)CC4)c(=O)c3=O)CC2)cc1OC` (stereo unspecified) belongs -6.26% (inactive) and 8.76% (inactive); to `O=C(NNc1ccccc1)c1ccccc1`, -0.81% (inactive); to `COc1ccc(C(=O)NNc2ccccc2)cc1`, 4.46% (inactive).
The same measure, in the same setting: to `Cn1c(=O)[nH]c(=O)c2c1nc(N1CCOCC1)n2CCN1CCOCC1` belongs 1.62% (inactive).
Take `COc1ccc(-c2csc(NC(=O)c3ccccc3F)c2C(=O)O)cc1`: the inhibition is 11.1% (inactive).
The same measure, in the same setting: to `COc1cc(C(=O)Nc2scc(-c3ccc(C)cc3)c2C(=O)O)cc(OC)c1OC` belongs 3.47% (inactive); to `O=C(Nc1scc(-c2cccs2)c1C(=O)O)c1cccs1`, 22.9% (inactive).
`Cc1ccccc1C(=O)Nc1scc(-c2ccc(Br)cc2)c1C(=O)O`: the inhibition is 22.5% (inactive).
On the same count and under the same terms, the value for `COc1ccc(-c2csc(NC(=O)c3cccs3)c2C(=O)O)cc1OC` was -3.65% (inactive); that for `COc1cc(C(=O)Nc2scc(-c3ccccc3)c2C(=O)O)cc(OC)c1OC` was 14.7% (inactive).
On the same count and under the same terms, the value for `Cc1ccc(Cn2ccc(NC(=O)c3cc(-c4ccc(Cl)cc4)on3)n2)cc1` was -1.39% (inactive); that for `Oc1ccccc1C1OCC2(CO1)COC(c1ccccc1O)OC2` (stereo unspecified) was 1.95% (inactive); that for `COc1cccc(-c2c(-c3cc(OC)cc(OC)c3)n(C)c3ccc(-c4ccc(OC)nc4)cc23)c1` was 2.45% (inactive).
On to `COC(=O)[C@@H](NC(=O)/C=C/c1ccc(OC)cc1)C(C)C`, for which the inhibition was -9.35% (inactive).
On the same count and under the same terms, the value for `COc1ccc(NC(=O)N(C)C[C@@H]2OCc3cn(nn3)CCCC(=O)N([C@H](C)CO)C[C@H]2C)cc1` was -1.7% (inactive); that for `COc1ccccc1CNC(=O)CN(CCc1ccccc1)S(C)(=O)=O` was -7.36% (inactive).
On the same count and under the same terms, the value for `COc1ccc(NS(=O)(=O)c2cc(NC(=O)c3sccc3C)ccc2N2CCOCC2)cc1` was 0.57% (inactive); that for `CC(=O)c1ccc(N2CCN(S(=O)(=O)c3c(C(=O)N4CCCCC4)c(C)n(C)c3C)CC2)cc1` was -2.71% (inactive).
Consider `Fc1cccc(Cl)c1CN1CCN(c2nc3ccccc3s2)CC1`, for which the inhibition was -4.55% (inactive).
Take `COc1ccc(O)c(/C=N/c2nc3ccccc3n2C)c1`: the inhibition was 3.47% (inactive).
Still for that read-out and setting: to `CCn1c(/C=N/c2nc3ccccc3n2C)nc2ccccc21` belongs -0.7% (inactive); to `Cc1csc2c(=O)n3c(nc12)CCCCC3`, -3.21% (inactive); to `Cc1ccc(Sc2ccc(/C=C3/C(=O)NN(c4ccccc4)C3=O)o2)cc1`, -2.65% (inactive).
The same measure, in the same setting: to `CCN1C(=O)N/C(=C/c2ccc(Sc3ccc(C)cc3)o2)C1=O` belongs -2.74% (inactive); to `O=C(COC(=O)/C=C/c1ccco1)NC1CCCCC1`, -4.04% (inactive).
As to `CC(=O)Nc1ccc(C(=O)CSc2nnc(-c3ccccc3F)n2CCc2ccccc2)cc1`, the inhibition is -4.64% (inactive).
Same read-out and setting: the value for `C[C@@H](C[C@@H](O)[C@H](O)C(C)(C)O)[C@@H]1CC[C@]2(C)C3=CC[C@H]4C(C)(C)C(=O)CC[C@]4(C)[C@H]3CC[C@@]12C` was -3.21% (inactive); that for `O=C(COC(=O)c1cc(Br)ccc1O)NNC(=O)c1cccs1` was 0% (inactive); that for `CNc1ncnc(Sc2nc(N)nc3nc[nH]c23)c1[N+](=O)[O-]` was -30.9% (inactive).
Still for that read-out and setting: the value for `Nc1nc(SCc2ccccc2)c2[nH]cnc2n1` was -9.52% (inactive).
